# The list is not random: actives were taken first. Their share in the collection is about 3.7%.
# tim23-1 inh – growth inhibitors of tim23-1 mutant yeast, primary screen, luminescence, uHTS; S. cerevisiae tim23-1 growth, BacTiter-Glo luminescence, 24 h; AID 463212, 2010; 330,000 tested, 1.3% active; inhibition, % at 20 µM;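 active = growth inhibition of the mutant yeast at or above 50%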;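 note: temperature-sensitive mutant grown at 25 °C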
# TIM10 inh – growth inhibitors of isogenic TIM10 control yeast, primary screen, counter-screen for tim10-1 yeast inhibitor project, luminescence, uHTS; S. cerevisiae TIM10 strain growth, BacTiter-Glo luminescence, 24 h; inhibition, % at 10 µM; 330,000 tested, 1.4% active; AID 463195, 2010;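 active = inhibition of 40% or more at the single tested concentration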;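 note: wild-type TIM10 isogenic control strain grown at permissive 25 °C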
# PfHsp90 yeast 2 – growth inhibition of PfHsp90-expressing yeast, primary screen, antimalarial PfHsp90 inhibitor project, S. cerevisiae, BacTiter-Glo luminescence, single point, set 2 | 310,000 tested, 0.32% active | BacTiter-Glo ATP, 48 h; yeast lacking PDR1 and PDR3 efflux regulators | inhibition, % at 9.4 µM | AID 504621, 2011;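 active = every replicate shows inhibition above about 80%, whatever the replicate mean, limit read from the data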
# NLRP3 yeast inh – NALP3 inflammasome inhibitors in reconstituted yeast, primary screen, luminescence, uHTS; Yeast reconstituted NLRP3/ASC/caspase-1, beta-gal luminescence, 24 h; inhibition, % at 10 µM; 330,000 tested, 0.39% active; AID 2825, 2010;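 active = inhibition of 50% or more; inactive = inhibition below 50%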
# tim10-1 inh – growth inhibitors of tim10-1 mutant yeast, primary screen, luminescence, uHTS | S. cerevisiae tim10-1 ts strain growth, BacTiter-Glo, 24 h | inhibition, % at 20 µM | 330,000 tested, 2.2% active;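 active = inhibition of at least 40%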;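 note: mutant grown at 25 °C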
# tim10-1 confirm – growth inhibitors of tim10-1 mutant yeast, confirmation, single concentration, luminescence, S. cerevisiae | shares compounds with tim10-1 inh | 7,400 tested, 56% active | S. cerevisiae tim10-1 ts strain growth, BacTiter-Glo, 24 h | inhibition, % at 20 µM;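 active = inhibition of yeast growth at or above a set limit in either of two repeat tests at 20 µM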;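 note: tim10-1 mutant grown at permissive 25 °C to find synthetic lethal compounds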
# TIM10 conf – growth inhibitors of wild-type TIM10 yeast, confirmation, counter-screen for tim10-1 synthetic lethality project, single concentration, luminescence, S. cerevisiae; shares compounds with TIM10 inh; S. cerevisiae tim10 strain growth, BacTiter-Glo luminescence, 24 h; inhibition, % at 10 µM; 4,600 tested, 63% active;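 active = inhibition of yeast growth at or above a set limit in either of two replicates at 10 µM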; note: this counterscreen used the strain with wild-type TIM10
# tim23-1 confirm – tim23-1 mutant yeast growth inhibitors, confirmation, luminescence, single concentration. shares compounds with tim23-1 inh. S. cerevisiae tim23-1 growth, BacTiter-Glo luminescence, 24 h. inhibition, % at 20 µM. 4,400 tested, 83% active. AID 463218, 2010;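 active = inhibition above about 39% in either of two replicate wells at 20 µM, limit read from the data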;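 note: temperature-sensitive tim23-1 mutant grown at 25 °C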
# Numbers stand for hits; – = inactive; · = not tested or not shown.
SMILES,tim23-1 inh,TIM10 inh,PfHsp90 yeast 2,NLRP3 yeast inh,tim10-1 inh,tim10-1 confirm,TIM10 conf,tim23-1 confirm
Cc1cc(C(=O)CCl)c(C)n1-c1cccc(S(=O)(=O)N2CCOCC2)c1,–,46,·,–,48,30,46,·
Cc1csc2nc(O)c(C(=O)NC3CCCCC3)c(=O)n12,74,–,–,–,40,–,·,56
CC(=O)c1ccc(N=Nc2ccc(C)cc2)cc1,–,–,–,–,–,·,·,·
N#C/C(=C/C=C/c1ccccc1)C(=O)Nc1ccccc1,–,–,–,–,–,·,·,·
Cc1ccc(S/C=C\C(=O)c2ccccc2)cc1,58,44,–,–,49,46,55,62
Cc1ccccc1Oc1nc(-c2ccccn2)nc2ccccc12,55.8,42.7,–,–,48.2,–,35.8,48.8
O=C1CC(=Nc2ccccc2)NN1c1ccccc1,59,49,·,–,55,45,44,76
CCOC(=O)c1c(O)cc(C)cc1Nc1ccccc1,–,–,–,–,–,·,·,·
CN(C(=O)COC(=O)c1cc2ccccc2cc1O)c1ccccc1,62,40,–,–,–,·,47,48
CCN1C(=O)/C(=C\c2nc3ccccc3c(=O)n2-c2ccccc2)c2ccccc21,–,43.4,–,–,42.2,33.0,–,·
COc1cc(O)c2c(=O)c3c(OC)c(O)ccc3oc2c1,55.8,42.3,–,–,66.8,56.8,51.4,66.0
Cc1ccc(C)n1N1C(=O)/C(=C\c2ccc(Cl)cc2)SC1=S,–,63,–,–,69,61,64,·
COc1ccc(NC(=O)/C(C#N)=C/c2ncc([N+](=O)[O-])n2C)c(OC)c1,84,–,–,–,58,66,·,81
NC(=O)c1ccc(NCCCN2CCOCC2)c([N+](=O)[O-])c1,–,–,–,–,–,·,·,·
Cc1cc(-c2ccc(C)c(S(=O)(=O)N3CCN(c4ccc([N+](=O)[O-])cc4)CC3)c2)on1,–,–,–,–,–,·,·,·
COc1cc([N+](=O)[O-])cc(/C=N/N(CCC#N)C(C)=O)c1O,–,–,–,–,–,·,·,·
CN(C(=O)COC(=O)c1ccccc1C(=O)N(C)c1ccccc1)c1ccccc1,–,–,–,–,–,·,·,·
CCCCNC(=O)C(c1ccc(OCC(=O)OC)c(C(=O)OC)c1)N(CCOC)C(=O)CCCCCN1C(=O)NC(c2ccc(-c3ccccc3)cc2)C(C(=O)OCc2ccccc2)=C1C (stereo unspecified),–,–,·,–,–,·,·,·
CCC(C)n1c(C)cc(=O)n1C(C)CC (stereo unspecified),·,·,–,·,·,·,·,·
O=C1C=CC2C(c3ccc4c(c3)OCO4)CC1N2Cc1ccccc1 (stereo unspecified),58,44,–,–,–,·,51,47
CNC(=O)c1nnsc1S(=O)c1ccc(Cl)cc1 (stereo unspecified),52,77,–,–,70,68,73,51
Cc1ccc(C(=O)N/N=C\c2ccc([N+](=O)[O-])s2)cn1,55.9,40.1,–,–,49.3,41.5,–,58.5
O=C(Cc1ccccc1)NCC(=O)N/N=C/c1ccc([N+](=O)[O-])s1,–,–,–,–,–,·,·,·
Cc1ccccc1C(=O)NNC(=O)c1cccc(Br)c1,–,–,–,–,–,·,·,·
CCNC(=S)N/N=C/c1ccc(-c2ccccc2)o1,53.2,–,–,–,43.7,33.2,·,–
SMILES,tim23-1 inh,TIM10 inh,PfHsp90 yeast 2,NLRP3 yeast inh,tim10-1 inh,tim10-1 confirm,TIM10 conf,tim23-1 confirm
N/C(=N\OC(=O)c1ccco1)c1cccc(Br)c1,64,61,–,–,56,56,54,45
COc1ccc(OC)c(NC(=O)c2ccc(NC3=NC4CS(=O)(=O)CC4S3)cc2)c1 (stereo unspecified),–,–,–,–,–,·,·,·
CCc1nn(CCCC(=O)NCc2ccccc2Br)c(=O)c2cc3occc3n12,50,–,–,–,43,–,·,54
O=C(COC(=O)/C=C/c1ccccc1)NCCNC(=O)COC(=O)/C=C/c1ccccc1,–,–,–,–,–,·,·,·
N#CC(C#N)=c1ccc2c(c1)N1C3=C(CCCC3)CC3CCCCC31N=2 (stereo unspecified),51,–,·,–,44,–,·,–
CCOCCCNC(=O)/C(C#N)=C/c1ccc([N+](=O)[O-])o1,75.3,67.9,–,–,84.0,78.9,94.2,73.7
CN(C)CC(C(=O)c1ccccc1)c1ccccc1 (stereo unspecified),–,50.9,–,–,49.6,57.0,59.8,·
Cc1ccc(C)c(N2N=C(C(=O)OCc3nnc(-c4cccs4)o3)CCC2=O)c1,–,–,·,–,–,·,·,·
CCC(C)(C)C1CCc2[nH]nc(C(=O)NC3CCCC3)c2C1 (stereo unspecified),59,–,–,–,42,35,·,57
COc1cc(C(C[N+](=O)[O-])c2c(-c3ccccc3)cc3ccccn23)cc(OC)c1OC (stereo unspecified),54,–,–,–,41,33,·,69
COc1ccc(C(=O)C2CCN(S(=O)(=O)c3ccc4c(c3)OCCO4)CC2)cc1,60,68,–,–,56,57,61,46
Cc1ccc(O)c(N=NC2=C(O)CC(C)(C)CC2=O)c1,61,43,–,–,–,·,–,52
Cc1ccc2c(c1)CCCN2C(=O)c1cccs1,–,–,–,–,–,·,·,·
Cc1csc2nc(O)c(C(=O)NC3CCCCCC3)c(=O)n12,65,–,·,–,41,–,·,51
CC(NC(=O)COC(=O)C1CSC2(C)CCC(=O)N12)C12CC3CC(CC(C3)C1)C2 (stereo unspecified),–,–,–,–,–,·,·,·
Cc1ccc(Nc2n[nH]c(C)c2[N+](=O)[O-])cc1,–,–,–,–,–,·,·,·
O=C(/C(=C/O)N=Nc1ccccc1)c1ccc(Cl)cc1,79,58,106,–,65,49,56,39
CCOCCCNC(=O)/C(C#N)=C/c1ccc(-c2ccc(S(=O)(=O)N3CCOCC3)cc2)o1,–,–,–,–,–,·,·,·
CCC1CCc2c(sc(N)c2C(N)=O)C1 (stereo unspecified),–,–,–,–,–,·,·,·
COc1ccccc1N/C=C(\C#N)c1nc2ccccc2[nH]1,–,–,–,–,–,·,·,·
Cc1ccc(C(=O)Nc2cccc(NC(=O)c3cccs3)c2)c(C)c1,52.9,–,–,–,46.7,36.4,·,49.9

# Source: PubChem (several laboratories)
